This passage reports residual activity results from ChEMBL document CHEMBL2218924, “A broad activity screen in support of a chemogenomic map for kinase signalling research and drug discovery” (Biochem J, 2013).

For experiment [1], the target named is T1, Mitogen-activated protein kinase kinase kinase 7 (Homo sapiens) (UniProt O43318).
T1 sequence (whole entry): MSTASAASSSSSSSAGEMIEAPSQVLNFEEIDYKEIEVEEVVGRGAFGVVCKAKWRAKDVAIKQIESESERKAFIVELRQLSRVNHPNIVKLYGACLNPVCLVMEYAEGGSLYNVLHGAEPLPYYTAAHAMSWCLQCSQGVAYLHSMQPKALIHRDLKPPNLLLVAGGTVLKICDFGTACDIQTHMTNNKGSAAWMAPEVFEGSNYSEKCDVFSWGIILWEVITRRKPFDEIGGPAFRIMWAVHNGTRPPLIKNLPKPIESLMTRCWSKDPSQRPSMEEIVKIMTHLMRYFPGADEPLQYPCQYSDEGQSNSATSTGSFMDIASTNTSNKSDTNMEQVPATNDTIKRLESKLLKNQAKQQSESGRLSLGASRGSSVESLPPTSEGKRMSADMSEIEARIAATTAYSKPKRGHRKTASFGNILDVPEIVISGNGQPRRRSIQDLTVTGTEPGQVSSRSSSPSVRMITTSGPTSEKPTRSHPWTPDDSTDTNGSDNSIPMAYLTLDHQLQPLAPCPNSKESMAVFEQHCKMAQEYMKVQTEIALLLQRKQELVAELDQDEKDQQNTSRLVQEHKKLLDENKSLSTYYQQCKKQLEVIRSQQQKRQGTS
Conditions: at 10 µM.

Experiment [2] addresses T2, Serine/threonine-protein kinase TAO1 (Homo sapiens) (UniProt Q7L7X3).
T2 sequence (whole entry): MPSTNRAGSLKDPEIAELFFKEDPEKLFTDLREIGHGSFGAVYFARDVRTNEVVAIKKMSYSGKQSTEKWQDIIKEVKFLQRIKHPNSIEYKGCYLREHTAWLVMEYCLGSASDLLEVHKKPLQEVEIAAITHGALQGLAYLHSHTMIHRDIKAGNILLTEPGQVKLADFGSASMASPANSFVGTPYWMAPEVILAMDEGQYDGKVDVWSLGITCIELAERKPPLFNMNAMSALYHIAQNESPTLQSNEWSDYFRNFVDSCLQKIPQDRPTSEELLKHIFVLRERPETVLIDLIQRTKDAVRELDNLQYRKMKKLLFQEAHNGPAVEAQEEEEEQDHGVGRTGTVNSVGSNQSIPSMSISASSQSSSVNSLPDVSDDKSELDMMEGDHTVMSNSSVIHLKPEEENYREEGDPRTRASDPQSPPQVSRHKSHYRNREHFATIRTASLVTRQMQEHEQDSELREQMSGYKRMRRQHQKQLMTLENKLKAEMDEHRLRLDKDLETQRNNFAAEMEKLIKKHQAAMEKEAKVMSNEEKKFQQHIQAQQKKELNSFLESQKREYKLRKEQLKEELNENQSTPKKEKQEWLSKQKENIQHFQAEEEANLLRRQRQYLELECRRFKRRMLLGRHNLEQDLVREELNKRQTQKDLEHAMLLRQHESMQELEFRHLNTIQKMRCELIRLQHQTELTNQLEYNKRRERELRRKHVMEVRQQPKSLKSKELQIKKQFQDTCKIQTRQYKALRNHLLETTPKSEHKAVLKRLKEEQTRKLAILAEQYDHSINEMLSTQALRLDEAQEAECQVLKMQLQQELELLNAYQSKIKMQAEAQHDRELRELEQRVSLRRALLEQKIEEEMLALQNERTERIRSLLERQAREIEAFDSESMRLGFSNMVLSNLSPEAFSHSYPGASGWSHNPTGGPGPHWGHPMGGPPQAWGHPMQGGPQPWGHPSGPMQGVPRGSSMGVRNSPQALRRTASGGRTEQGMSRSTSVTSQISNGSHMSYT
Conditions: at 10 µM.

In experiment [3] the target is T3, Serine/threonine-protein kinase TAO2 (Homo sapiens) (UniProt Q9UL54).
T3 sequence (whole entry): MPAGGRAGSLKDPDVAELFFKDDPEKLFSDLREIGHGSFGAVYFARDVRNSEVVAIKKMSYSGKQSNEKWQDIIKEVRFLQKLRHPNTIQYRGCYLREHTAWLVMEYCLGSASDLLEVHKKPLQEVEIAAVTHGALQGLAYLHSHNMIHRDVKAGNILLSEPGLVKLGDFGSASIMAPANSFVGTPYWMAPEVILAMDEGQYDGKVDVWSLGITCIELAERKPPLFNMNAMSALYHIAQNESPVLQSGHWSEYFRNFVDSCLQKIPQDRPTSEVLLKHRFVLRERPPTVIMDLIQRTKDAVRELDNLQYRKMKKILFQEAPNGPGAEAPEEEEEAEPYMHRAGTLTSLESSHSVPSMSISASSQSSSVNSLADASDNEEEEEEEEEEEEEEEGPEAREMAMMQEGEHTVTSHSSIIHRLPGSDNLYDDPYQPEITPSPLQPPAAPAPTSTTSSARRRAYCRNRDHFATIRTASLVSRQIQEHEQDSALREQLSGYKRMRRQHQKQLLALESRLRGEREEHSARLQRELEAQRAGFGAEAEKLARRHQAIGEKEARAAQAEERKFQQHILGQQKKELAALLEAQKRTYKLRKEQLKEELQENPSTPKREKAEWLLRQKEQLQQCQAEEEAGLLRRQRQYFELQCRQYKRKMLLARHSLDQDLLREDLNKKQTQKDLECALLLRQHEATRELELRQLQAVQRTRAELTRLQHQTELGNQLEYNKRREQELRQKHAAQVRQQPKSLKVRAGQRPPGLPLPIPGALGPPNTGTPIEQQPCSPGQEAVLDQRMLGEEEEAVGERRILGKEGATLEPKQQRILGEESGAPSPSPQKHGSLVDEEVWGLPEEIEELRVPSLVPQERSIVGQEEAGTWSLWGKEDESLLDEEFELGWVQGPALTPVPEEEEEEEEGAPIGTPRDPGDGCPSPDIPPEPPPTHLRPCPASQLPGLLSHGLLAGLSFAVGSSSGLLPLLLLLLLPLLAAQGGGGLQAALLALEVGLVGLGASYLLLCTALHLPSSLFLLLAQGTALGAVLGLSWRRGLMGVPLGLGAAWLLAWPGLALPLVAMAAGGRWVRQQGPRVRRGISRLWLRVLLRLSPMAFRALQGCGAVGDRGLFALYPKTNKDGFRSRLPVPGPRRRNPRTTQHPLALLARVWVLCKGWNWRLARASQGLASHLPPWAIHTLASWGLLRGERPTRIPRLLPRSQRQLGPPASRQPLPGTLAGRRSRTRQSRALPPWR
Conditions: at 10 µM.

Experiment [4] addresses T4, Serine/threonine-protein kinase TAO3 (Homo sapiens) (UniProt Q9H2K8).
T4 sequence (whole entry): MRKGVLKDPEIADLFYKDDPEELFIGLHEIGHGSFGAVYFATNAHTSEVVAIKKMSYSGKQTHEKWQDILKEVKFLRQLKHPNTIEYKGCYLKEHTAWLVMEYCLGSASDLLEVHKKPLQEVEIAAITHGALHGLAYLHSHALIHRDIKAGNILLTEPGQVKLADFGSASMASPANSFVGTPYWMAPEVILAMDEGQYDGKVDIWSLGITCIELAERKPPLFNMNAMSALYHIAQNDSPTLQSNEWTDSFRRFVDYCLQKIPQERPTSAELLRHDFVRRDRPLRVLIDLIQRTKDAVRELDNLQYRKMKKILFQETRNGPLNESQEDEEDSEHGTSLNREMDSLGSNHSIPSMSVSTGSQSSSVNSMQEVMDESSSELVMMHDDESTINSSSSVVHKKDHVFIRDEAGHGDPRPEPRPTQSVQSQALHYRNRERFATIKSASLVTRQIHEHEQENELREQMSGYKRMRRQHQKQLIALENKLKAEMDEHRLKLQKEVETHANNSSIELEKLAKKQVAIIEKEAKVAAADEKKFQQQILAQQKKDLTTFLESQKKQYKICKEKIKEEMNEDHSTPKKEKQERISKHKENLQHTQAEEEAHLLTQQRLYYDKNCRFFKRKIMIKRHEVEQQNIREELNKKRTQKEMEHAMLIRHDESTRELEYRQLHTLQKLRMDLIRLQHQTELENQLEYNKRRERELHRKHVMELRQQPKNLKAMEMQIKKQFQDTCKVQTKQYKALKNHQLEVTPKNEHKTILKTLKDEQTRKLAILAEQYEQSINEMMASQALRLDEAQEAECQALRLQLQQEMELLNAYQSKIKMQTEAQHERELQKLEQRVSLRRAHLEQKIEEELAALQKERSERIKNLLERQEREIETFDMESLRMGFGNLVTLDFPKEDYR
To be noted: at 10 µM.

Experiment [5] addresses T5, Serine/threonine-protein kinase TBK1 (Homo sapiens) (UniProt Q9UHD2).
T5 sequence (whole entry): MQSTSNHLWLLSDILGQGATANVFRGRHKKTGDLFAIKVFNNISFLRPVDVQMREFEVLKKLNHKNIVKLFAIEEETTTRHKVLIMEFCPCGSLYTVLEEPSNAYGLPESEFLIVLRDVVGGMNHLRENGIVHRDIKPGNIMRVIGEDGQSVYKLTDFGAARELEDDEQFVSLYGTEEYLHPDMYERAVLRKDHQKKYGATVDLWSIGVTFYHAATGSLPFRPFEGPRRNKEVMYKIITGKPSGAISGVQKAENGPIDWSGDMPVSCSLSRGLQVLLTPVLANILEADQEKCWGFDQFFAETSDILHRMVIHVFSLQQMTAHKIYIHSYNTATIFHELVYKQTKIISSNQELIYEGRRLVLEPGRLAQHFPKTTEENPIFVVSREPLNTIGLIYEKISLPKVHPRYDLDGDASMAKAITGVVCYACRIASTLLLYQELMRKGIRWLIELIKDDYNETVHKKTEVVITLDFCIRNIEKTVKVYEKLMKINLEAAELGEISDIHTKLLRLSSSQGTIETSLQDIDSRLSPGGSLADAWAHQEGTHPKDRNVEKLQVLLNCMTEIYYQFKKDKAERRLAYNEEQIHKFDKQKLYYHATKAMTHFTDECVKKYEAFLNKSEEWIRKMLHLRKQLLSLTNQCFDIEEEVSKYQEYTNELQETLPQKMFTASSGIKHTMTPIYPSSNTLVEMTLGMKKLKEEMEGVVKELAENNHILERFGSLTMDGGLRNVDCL
Conditions: at 1 µM.

Experiment [6] deals with T5, Serine/threonine-protein kinase TBK1 (Homo sapiens). To be noted: at 10 µM.
Experiment [7] concerns the target Insulin-like growth factor 1 receptor (Homo sapiens) (UniProt P08069). To be noted: at 10 µM.
Experiment [8] has as its target T6, Inhibitor of nuclear factor kappa-B kinase subunit beta (Homo sapiens) (UniProt O14920).
T6 sequence (whole entry): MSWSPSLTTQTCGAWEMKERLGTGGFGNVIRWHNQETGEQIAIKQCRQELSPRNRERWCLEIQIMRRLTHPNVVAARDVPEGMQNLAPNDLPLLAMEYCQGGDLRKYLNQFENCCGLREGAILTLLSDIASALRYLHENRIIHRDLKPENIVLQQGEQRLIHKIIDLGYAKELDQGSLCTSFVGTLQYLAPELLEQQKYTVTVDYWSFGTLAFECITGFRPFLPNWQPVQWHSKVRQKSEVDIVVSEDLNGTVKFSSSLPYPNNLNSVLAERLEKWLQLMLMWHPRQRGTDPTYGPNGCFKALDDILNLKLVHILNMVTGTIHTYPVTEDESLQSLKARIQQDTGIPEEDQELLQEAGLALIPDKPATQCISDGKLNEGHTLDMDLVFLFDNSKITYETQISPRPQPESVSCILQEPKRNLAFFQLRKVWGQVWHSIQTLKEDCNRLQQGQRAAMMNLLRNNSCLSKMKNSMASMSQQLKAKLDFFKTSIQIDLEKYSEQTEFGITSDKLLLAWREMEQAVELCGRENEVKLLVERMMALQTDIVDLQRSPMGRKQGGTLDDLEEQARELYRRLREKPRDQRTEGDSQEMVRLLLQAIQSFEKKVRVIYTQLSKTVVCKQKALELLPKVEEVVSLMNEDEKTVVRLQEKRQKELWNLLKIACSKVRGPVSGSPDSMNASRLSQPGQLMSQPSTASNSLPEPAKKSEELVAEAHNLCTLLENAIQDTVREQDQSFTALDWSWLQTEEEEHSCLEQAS
Conditions: at 10 µM.

For experiment [9], the target named is Insulin receptor (Homo sapiens) (UniProt P06213). To be noted: at 1 µM.
The target of experiment [10] is T1, Mitogen-activated protein kinase kinase kinase 7 (Homo sapiens). To be noted: at 1 µM.
For experiment [11], the target named is T4, Serine/threonine-protein kinase TAO3 (Homo sapiens). Conditions: at 1 µM.
Experiment [12] deals with T7, TGF-beta receptor type-1 (Homo sapiens) (UniProt P36897).
T7 sequence (whole entry): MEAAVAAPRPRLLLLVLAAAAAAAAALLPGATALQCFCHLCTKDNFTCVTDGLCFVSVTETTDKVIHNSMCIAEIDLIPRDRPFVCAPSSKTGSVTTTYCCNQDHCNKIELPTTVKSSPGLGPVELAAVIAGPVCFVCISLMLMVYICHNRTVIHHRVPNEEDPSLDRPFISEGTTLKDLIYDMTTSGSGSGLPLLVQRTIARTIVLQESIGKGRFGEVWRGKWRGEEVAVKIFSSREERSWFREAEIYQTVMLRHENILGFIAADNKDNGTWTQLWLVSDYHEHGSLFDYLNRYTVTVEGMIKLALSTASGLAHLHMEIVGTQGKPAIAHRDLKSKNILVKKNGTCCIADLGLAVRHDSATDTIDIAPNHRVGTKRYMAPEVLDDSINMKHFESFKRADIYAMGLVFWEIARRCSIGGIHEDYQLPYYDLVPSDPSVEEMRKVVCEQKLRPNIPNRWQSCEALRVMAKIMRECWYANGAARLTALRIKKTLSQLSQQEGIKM
To be noted: at 10 µM.

Experiment [13] addresses T2, Serine/threonine-protein kinase TAO1 (Homo sapiens). Conditions: at 1 µM.

Insulin receptor (Homo sapiens), sequence (P06213 28-758 limits assumed): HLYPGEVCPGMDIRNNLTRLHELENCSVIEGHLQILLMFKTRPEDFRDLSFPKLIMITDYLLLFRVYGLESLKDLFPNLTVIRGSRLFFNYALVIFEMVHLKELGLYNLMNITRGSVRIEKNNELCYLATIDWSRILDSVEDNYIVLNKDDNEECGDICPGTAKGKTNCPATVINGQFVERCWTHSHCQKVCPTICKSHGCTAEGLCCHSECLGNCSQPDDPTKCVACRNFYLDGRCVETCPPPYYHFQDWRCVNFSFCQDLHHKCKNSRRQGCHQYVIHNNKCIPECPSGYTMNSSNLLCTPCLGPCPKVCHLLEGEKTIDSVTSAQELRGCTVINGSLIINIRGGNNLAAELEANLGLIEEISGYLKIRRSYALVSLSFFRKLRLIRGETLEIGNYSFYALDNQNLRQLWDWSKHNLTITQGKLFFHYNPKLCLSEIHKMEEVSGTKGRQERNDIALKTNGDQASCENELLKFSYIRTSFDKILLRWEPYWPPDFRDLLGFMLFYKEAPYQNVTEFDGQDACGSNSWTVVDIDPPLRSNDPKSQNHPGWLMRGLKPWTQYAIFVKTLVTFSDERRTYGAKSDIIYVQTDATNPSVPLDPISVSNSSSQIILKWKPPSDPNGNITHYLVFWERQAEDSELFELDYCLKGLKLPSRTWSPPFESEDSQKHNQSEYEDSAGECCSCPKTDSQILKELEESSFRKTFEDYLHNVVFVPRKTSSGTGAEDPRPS
Insulin receptor (Homo sapiens), sequence (P06213 763-1382 limits assumed): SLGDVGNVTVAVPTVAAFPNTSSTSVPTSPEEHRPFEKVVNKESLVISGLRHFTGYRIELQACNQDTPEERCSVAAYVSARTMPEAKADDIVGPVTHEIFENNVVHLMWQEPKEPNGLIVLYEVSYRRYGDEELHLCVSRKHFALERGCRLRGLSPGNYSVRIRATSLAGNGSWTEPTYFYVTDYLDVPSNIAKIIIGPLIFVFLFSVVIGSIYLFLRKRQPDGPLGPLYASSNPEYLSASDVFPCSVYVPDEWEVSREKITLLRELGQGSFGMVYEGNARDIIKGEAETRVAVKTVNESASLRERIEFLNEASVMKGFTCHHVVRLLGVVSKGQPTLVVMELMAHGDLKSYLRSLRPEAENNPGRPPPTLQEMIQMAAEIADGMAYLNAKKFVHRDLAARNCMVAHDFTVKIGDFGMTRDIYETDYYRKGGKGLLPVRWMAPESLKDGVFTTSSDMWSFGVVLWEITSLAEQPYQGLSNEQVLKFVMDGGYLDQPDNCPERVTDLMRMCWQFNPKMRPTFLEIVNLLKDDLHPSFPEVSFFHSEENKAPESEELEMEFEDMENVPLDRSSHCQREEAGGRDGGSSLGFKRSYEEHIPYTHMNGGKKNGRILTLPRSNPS
Insulin-like growth factor 1 receptor (Homo sapiens), sequence (P08069 31-736 limits assumed): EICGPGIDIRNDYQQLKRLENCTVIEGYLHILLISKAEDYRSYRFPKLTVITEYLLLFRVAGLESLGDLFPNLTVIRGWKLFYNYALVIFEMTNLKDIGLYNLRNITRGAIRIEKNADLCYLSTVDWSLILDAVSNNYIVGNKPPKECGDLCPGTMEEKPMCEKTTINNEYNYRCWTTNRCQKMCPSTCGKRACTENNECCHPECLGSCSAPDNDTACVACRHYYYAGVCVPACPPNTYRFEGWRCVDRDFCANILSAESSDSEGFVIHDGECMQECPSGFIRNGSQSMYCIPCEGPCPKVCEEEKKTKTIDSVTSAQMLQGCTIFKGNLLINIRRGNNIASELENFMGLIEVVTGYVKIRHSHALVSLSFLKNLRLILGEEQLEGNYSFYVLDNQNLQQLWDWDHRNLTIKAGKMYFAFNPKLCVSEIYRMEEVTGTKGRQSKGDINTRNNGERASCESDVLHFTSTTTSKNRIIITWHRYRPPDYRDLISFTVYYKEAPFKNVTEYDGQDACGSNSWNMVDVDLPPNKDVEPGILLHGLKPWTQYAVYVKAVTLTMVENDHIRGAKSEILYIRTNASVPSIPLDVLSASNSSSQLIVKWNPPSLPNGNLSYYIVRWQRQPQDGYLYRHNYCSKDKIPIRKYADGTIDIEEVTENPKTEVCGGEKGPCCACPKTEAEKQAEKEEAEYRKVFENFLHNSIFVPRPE
Insulin-like growth factor 1 receptor (Homo sapiens), sequence (P08069 741-1367 limits assumed): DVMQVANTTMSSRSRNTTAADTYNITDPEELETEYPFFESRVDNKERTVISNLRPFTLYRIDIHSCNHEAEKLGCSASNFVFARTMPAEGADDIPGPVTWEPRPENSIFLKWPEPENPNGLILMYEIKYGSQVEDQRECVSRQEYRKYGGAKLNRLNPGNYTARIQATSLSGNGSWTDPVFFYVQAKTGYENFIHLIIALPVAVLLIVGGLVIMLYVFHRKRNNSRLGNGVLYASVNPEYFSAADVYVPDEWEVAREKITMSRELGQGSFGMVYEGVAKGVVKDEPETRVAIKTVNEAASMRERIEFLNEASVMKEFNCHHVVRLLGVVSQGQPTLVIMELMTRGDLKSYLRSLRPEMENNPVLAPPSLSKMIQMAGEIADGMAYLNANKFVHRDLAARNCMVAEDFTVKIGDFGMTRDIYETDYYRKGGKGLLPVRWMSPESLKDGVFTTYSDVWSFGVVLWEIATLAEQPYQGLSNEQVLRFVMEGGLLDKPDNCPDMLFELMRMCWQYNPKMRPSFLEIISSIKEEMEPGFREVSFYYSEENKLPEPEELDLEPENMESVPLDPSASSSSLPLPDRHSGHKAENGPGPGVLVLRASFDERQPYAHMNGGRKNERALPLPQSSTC

As for `N#Cc1c(NC(=O)c2cccc3ccccc23)sc2c1CCCC2`, the residual activity was 93% in experiment [1]; 93% in [2]; 99% in experiment [3]; 88% in experiment [4]; 67% in experiment [5]; 73% in experiment [6]. Also, the results for the residual activity in [7], in experiment [8] and in experiment [9] were 124%, 100% and 137%, respectively.
Regarding `O=C1Nc2ccccc2/C1=C\c1c(Cl)[nH]c2ccccc12`, the residual activity in experiment [10] was determined as 99%; in experiment [1], 77%; in experiment [2], 63%; in experiment [3] it was 44%; in [11], 85%; in experiment [4], 40%. Besides, the residual activity in [5] is 72%; in [6] it was 43%; in [12], 74%.
Consider `Fc1ccc(-c2nc3n(c2-c2ccncc2)CCS3)cc1`, for which the residual activity was found to be 88% in experiment [1]; 99% in experiment [13]; 83% in experiment [2]; 76% in experiment [4]; 89% in experiment [6].
